# Results reported in PubChem BioAssay (EPA / NIEHS).
# Where “and” joins values, the source holds several entries; their conditions need not be identical. Equal values may be shown once. More than one record can exist for a structure, and the calls need not agree. Calls of active or inactive are those of the source. The calls were made as follows: active = hit-call score of the fitted dose curve at least 0.9, where 1 is the maximum; inactive = score below 0.9.
# What was measured:
# [1] = read-out: Monocyte Chemoattractant Protein-1 (MCP1), CCL2 (gene 6347); assay: BSK_SAg_MCP1: BioMAP Diversity Plus: SAg Assay for Monocyte Chemoattractant Protein-1 (MCP1) Biomarker Activity (AID 2283090); conditions: primary human HUVEC with PBMC; actives raise or lower the signal
# Outline: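 Values derive from bidirectional fitting of ELISA-measured MCP1 against DMSO controls. Readings were taken 24 h after dosing human vascular endothelial cells co-cultured with peripheral blood mononuclear cells under superantigen stimulation.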
# [2] = read-out: E-selectin (Homo sapiens) (UniProt P16581); assay: BSK_SAg_Eselectin: BioMAP Diversity Plus: SAg Assay for Eselectin Biomarker Activity (AID 2283091); conditions: primary human HUVEC with PBMC; actives raise or lower the signal
# Outline: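 Endpoint values derive from bidirectional fitting relative to DMSO, using ELISA-measured E-selectin in a human vascular co-culture (umbilical vein endothelium plus PBMC) sampled 24 h after dosing.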
# [3] = read-out: Monokine induced gamma interferon (MIG), CXCL9 (gene 4283); assay: BSK_SAg_MIG: BioMAP Diversity Plus: SAg Assay for Monokine induced gamma interferon (MIG) Biomarker Activity (AID 2283092); conditions: primary human HUVEC with PBMC; actives raise or lower the signal
# Outline: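 Endothelial cells and PBMC were co-cultured, exposed to test chemicals, and sampled 24 h later. MIG was measured by ELISA, and responses were fitted in both directions relative to DMSO.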
# [4] = BSK_SAg_PBMCCytotoxicity: PBMC Cytotoxicity Assessment in the BioMAP Diversity Plus: SAg Assay (AID 2283093); conditions: primary human HUVEC with PBMC;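 also: PBMC viability measured as Alamar Blue reduction fluorescence at 546/580 nm; fitted both ways against DMSO so a hit may be loss or gain of signal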;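 as to AC50: PBMC superantigen activated with SEB plus TSST-1 one hour after compound addition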
# Outline: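 Alamar Blue reduction (6 h, 546/580 nm) reports PBMC cytotoxicity after 90 h superantigen activation (SEB, TSST-1; 20 ng/mL final each) with 1 h compound pre-treatment. Gain or loss of signal fitted versus DMSO.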
# [5] = read-out: Interleukin-8 (IL8), CXCL8 (gene 3576); assay: BSK_SAg_IL8: BioMAP Diversity Plus: SAg Assay for Interleukin-8 (IL8) Biomarker Activity (AID 2283094); conditions: primary human HUVEC with PBMC; actives raise or lower the signal
# Outline: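 ELISA readout of IL-8 from a superantigen-activated endothelial/PBMC primary human co-culture, taken 24 h post-dosing and fitted in both directions against DMSO; parallel SRB total-protein staining flags overt cytotoxicity.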
# [6] = BSK_SAg_Proliferation: Cell Proliferation Assessment in the BioMAP Diversity Plus: SAg Assay (AID 2283095); conditions: primary human HUVEC with PBMC;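 also: relative cell number as total protein by SRB absorbance in sub-confluent culture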
# Outline: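 Relative cell number in the endothelial cell/PBMC co-culture was quantified at 96 h by SRB staining (0.1% SRB, 10% TCA fixation, read at 560 nm). Curves were fitted in both directions relative to DMSO baseline.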
# [7] = BSK_SAg_SRB: Viability Assessment in the BioMAP Diversity Plus: SAg Assay (AID 2283096); conditions: primary human HUVEC with PBMC;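 also: cells read one day after compound addition; hits may be either gain or loss of signal compared with DMSO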
# Outline: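 This overt-cytotoxicity endpoint quantifies protein in human endothelial/PBMC co-cultures at 24 h using SRB absorbance (560 nm) after trichloroacetic acid fixation. Values reflect signal change from the DMSO negative control, fitted bidirectionally.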
# E-selectin (Homo sapiens), sequence (P16581 whole entry, looked up): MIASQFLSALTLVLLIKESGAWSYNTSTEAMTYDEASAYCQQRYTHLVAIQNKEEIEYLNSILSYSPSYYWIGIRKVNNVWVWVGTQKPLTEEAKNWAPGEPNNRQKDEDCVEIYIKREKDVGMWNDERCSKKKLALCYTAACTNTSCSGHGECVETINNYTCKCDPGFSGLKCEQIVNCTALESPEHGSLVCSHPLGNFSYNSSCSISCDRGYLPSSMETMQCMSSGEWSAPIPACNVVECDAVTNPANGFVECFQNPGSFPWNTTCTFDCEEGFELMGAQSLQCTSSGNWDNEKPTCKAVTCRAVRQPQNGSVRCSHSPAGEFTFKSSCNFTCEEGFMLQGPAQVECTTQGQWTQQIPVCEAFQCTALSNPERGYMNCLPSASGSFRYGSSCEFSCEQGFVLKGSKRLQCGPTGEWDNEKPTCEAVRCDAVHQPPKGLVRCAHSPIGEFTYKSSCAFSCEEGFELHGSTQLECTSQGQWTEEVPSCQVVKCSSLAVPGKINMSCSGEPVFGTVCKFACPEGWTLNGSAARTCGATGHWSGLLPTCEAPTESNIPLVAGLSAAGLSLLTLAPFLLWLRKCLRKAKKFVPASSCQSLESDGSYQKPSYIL
SMILES,outcome [1],outcome [2],outcome [3],outcome [4],outcome [5],outcome [6],outcome [7],AC50 [4],AC50 [6],AC50 [7],AC50 [1],AC50 [2],AC50 [3],AC50 [5]
C=C(C)C(=O)OCCCCCCCCCCCC,inactive,inactive,inactive,inactive,inactive,inactive,inactive,,,,,,,
CCCCCCCCCCCC(=O)N(C)CC(=O)O,inactive,inactive,inactive,inactive,inactive,inactive,inactive,,,,,,,
O=C1CCCCCCCCCCC1,inactive,inactive,inactive,inactive,inactive,inactive,inactive,,,,,,,
O=C(O)C(F)(F)C(F)(F)C(F)(F)C(F)(F)C(=O)O,inactive,inactive,inactive,inactive,inactive,inactive,inactive,,,,,,,
CCc1cccc(C)c1N(C(=O)CS(=O)(=O)O)C(C)COC (stereo not drawn),inactive,inactive,inactive,inactive,inactive,inactive,inactive,,,,,,,
CCCCCCCCC(CO)CCCCCC (stereo not drawn),inactive,inactive,inactive,inactive,inactive,inactive,inactive,,,,,,,
CC(C)c1cccc(C(C)C)c1N,inactive,inactive,inactive,inactive,inactive,inactive,inactive,,,,,,,
CCC1(C)C(=O)N(Cl)C(=O)N1Cl (stereo not drawn),inactive,inactive,inactive,inactive,inactive,inactive,inactive,,,,,,,
CC(CCC(=O)O)(c1ccc(O)cc1)c1ccc(O)cc1,inactive,inactive,inactive,inactive,inactive,inactive,inactive,,,,,,,
CCOC(=O)C1=NN(c2ccc(Cl)cc2Cl)C(C)(C(=O)OCC)C1 (stereo not drawn),inactive,inactive,inactive,inactive,inactive,inactive,inactive,,,,,,,
C1CNCCN1,inactive,inactive,inactive,inactive,inactive,inactive,inactive,,,,,,,
CCCCC1C(=O)N(c2ccccc2)N(c2ccccc2)C1=O,inactive,inactive,inactive,inactive,inactive,inactive,inactive,,,,,,,
C[N+](C)(C)CCCNS(=O)(=O)C(F)(F)C(F)(F)C(F)(F)C(F)(F)C(F)(F)C(F)(F)C(F)(F)C(F)(F)F,inactive,inactive,inactive,inactive,inactive,inactive,,51.3 µM (active),46.5 µM (active),43.5 µM (active) and 46.5 µM (active),,,,
CC1=CC=C(C(C)C)CC1,inactive,inactive,inactive,inactive,inactive,inactive,inactive,,,,,,,
CCN1CN(CC)CN(CC)C1,inactive,inactive,inactive,inactive,inactive,,inactive,,36.3 µM (active),,,,,
CC/C=C\C/C=C\C/C=C\CCCCCCCC(=O)OC,,,,,,,,20 µM (active),6.5 µM (active),29 µM (active),33.8 µM (active),13 µM (active),37.2 µM (active),20 µM (active)
c1ccc(Nc2cccc3ccccc23)cc1,,,inactive,,,,,34.3 µM (active) and 36.9 µM (active),31.3 µM (active) and 30.4 µM (active),28.7 µM (active) and 30.3 µM (active),29.4 µM (active) and 30.4 µM (active),31.8 µM (active) and 33.5 µM (active),,31.1 µM (active) and 30.7 µM (active)
CC(Cl)COP(=O)(OCC(C)Cl)OCC(C)Cl (stereo not drawn),inactive,inactive,inactive,inactive,inactive,inactive,inactive,,,,,,,
c1ccc2c(c1)[nH]c1ccccc12,inactive,inactive,inactive,inactive,inactive,inactive,inactive,,,,,,,2.72 µM (active)
O=C1CCCCCCCCCCCN1,inactive,inactive,inactive,inactive,inactive,inactive,inactive,,,,,,,
C=CC(=O)OCCCCCCOC(=O)C=C,,,,,,,,3.97 µM (active),0.89 µM (active),20 µM (active),11 µM (active),5.55 µM (active),7.05 µM (active),0.714 µM (active)
Oc1ccc(/C=C/c2cc(O)cc(O)c2)cc1,inactive,inactive,inactive,inactive,inactive,,inactive,,20 µM (active),,,,,
CC1(C)CC(O)CC(C)(C)N1[O],inactive,inactive,inactive,inactive,inactive,inactive,inactive,,,,,,,
CC(C)C(=O)OCCc1ccccc1,inactive,inactive,inactive,inactive,inactive,inactive,inactive,,,,,,,
CCCCCCC=O,inactive,inactive,inactive,inactive,inactive,inactive,inactive,,,,,,,
